Experimental data taken from PubChem BioAssay AID1851 (National Center for Advancing Translational Sciences (NCATS), 2009).
In all, about 16,000 compounds went through this assay and about 5,100 (32%) were called active. Another 25% or so got no clear call; they are omitted. The list shows a part of the results. Unmarked numbers belong to inactive results. Calls come from the whole dose curve; as a rule, active = well fitted curve in the direction sought with a large enough effect; inconclusive = small, poorly fitted or top-dose-only effect, or effect the other way; inactive = no such curve, though single readings can be large or run the other way.

What follows are compounds tested against Cytochrome P450 3A4 (Homo sapiens) (UniProt P08684) (assay: Cytochrome panel assay with activity outcomes). Conditions: recombinant CYP, pro-luciferin dealkylation, luminescence, p450-cyp3a4; series mostly up to 57.1 µM; activity, negative = inhibition: at the top concentration.
% is set by controls: 0 for no effect and ±100 for the full control effect.

Cytochrome P450 3A4 (Homo sapiens), sequence (P08684 whole entry, looked up): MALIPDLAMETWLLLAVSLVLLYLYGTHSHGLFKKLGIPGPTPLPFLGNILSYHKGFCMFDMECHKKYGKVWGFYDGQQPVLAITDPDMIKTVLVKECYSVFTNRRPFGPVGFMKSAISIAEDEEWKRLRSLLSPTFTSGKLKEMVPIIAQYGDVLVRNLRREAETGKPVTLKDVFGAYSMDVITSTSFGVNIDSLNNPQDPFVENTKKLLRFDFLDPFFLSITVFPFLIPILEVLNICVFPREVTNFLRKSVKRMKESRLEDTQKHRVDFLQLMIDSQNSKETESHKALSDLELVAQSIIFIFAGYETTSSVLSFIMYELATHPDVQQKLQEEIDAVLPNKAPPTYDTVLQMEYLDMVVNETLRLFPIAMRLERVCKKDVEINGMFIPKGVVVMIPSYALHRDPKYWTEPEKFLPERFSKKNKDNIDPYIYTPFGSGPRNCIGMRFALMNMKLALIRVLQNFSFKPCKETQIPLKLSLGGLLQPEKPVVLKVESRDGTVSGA

SMILES | activity, negative = inhibition | AC50
CCCn1nc2cc(C(=O)NCc3ccccc3OC)ccc2c1OCC | -3.81% [at 2.29 µM] | 
CCCC(c1cc(C(C)(C)C)c(O)cc1C)c1cc(C(C)(C)C)c(O)cc1C | 5.69% [at 11.4 µM] | 
COC(=O)Cn1nc(-c2ccccc2)n(-c2ccccc2)c1=S | 14.3% | 
Cc1cc[n+](CC(=O)Nc2cc(C(F)(F)F)ccc2Cl)cc1 | -3.03% | 
CC1=C(C(=O)OCc2ccccc2)C(c2ccccc2)NC(=O)N1CCCCCC(=O)O (configuration not stated) | -1.28% | 
Cc1cccc(CSc2cccc3cccnc23)c1 | -26.5% | 
CCOc1ccc(NC(=O)c2oc3ccccc3c2NC(=O)CC)cc1 |  | 15.8 µM (active)
CC(C)Cn1c(-c2ccc(Cl)cc2)cnc1SCC(=O)N1CCOCC1 | -5.92% [at 2.29 µM] | 
CN(C)c1cc(=O)n2c(n1)SCCC2 | -1.72% [at 2.29 µM] | 
CC(C)(C)c1ccc(O)c(CN(Cc2cc(C(C)(C)C)ccc2O)C2CCCCC2)c1 | -3.22% [at 11.4 µM] | 
CN(C)CCCN1CC(C(=O)O)CC1=O (configuration not stated) | -11.5% | 
COCCCNC(=O)C1C2C=CC3(CN(Cc4ccc(C)cc4)C(=O)C13)O2 (configuration not stated) |  | 7.94 µM (active)
COc1ccc(/C=C2\SC(=O)N(CCNC(=O)C3CC(=O)N(c4ccccc4)C3)C2=O)cc1 (configuration not stated) |  | 2.82 µM (active)
CN(C)C(=O)c1ccc(-c2ccc3ncnc(N4CCC(C(=O)O)CC4)c3c2)cc1 | 1.85% | 
COC(=O)c1ccc(C(NC(=O)c2ccco2)[C@]2(C)C[C@H]2C2CCCCC2)cc1 (some centres not stated) |  | 7.94 µM (active)
COC(=O)[C@@H]1CC[C@H](C)[C@@H](c2ccc(C)cc2)N1C(=O)c1ccc(/C=N\O[C@@H]2O[C@H](COC(C)=O)[C@H](OC(C)=O)[C@H](OC(C)=O)[C@H]2OC(C)=O)cc1 | -14.4% [at 11.4 µM] | 
Cc1cnc(CNc2ncnc3ccc(-c4ccccc4Cl)cc23)cn1 |  | 2.51 µM (active)
CCC/C=C(\CCC)C(NS(=O)(=O)c1cccc2cccnc12)c1ccc(-c2ccccc2)cc1 (configuration not stated) |  | 3.16 µM (active)
COc1ccc2[nH]cc(CCNc3ccnc(-c4ccccc4Cl)n3)c2c1 |  | 2 µM (active)
COc1cc2c(cc1C(F)(F)F)N(C(=O)Nc1cc(F)cc(-c3cccnc3)c1)CC2 |  | 2.51 µM (active)
OCCN(Cc1ccccc1)Cc1cccc(Cl)c1Cl | 9.74% [at 11.4 µM] | 
NC(=O)Nn1c(CCC(=O)O)ccc1-c1ccc(F)cc1 | -12.8% | 
CCCCc1ccc2nc(NC(=O)OC)[nH]c2c1 | 7.68% [at 25.6 µM] | 

SMILES | activity, negative = inhibition | AC50
c1ccc(-c2nc(N3CCCCCC3)nc(-n3ccnc3)n2)cc1 |  | 0.708 µM (active)
c1cncc(CNc2ncn[nH]2)c1 | -14.4% [at 11.4 µM] | 
C=CC[C@@H](C(=O)O)c1ccccc1 | -1.41% [at 11.4 µM] | 
Cc1ccc(S(=O)(=O)NC(=O)Nc2ncn[nH]2)cc1 | -2.15% [at 11.4 µM] | 
COc1cccc(C(c2c(C)[nH]n(-c3ccccc3)c2=O)c2c(C)[nH]n(-c3ccccc3)c2=O)c1O | 2.06% | 
CS(=O)(=O)N1CCC[C@@]2(CCN(C(=O)Nc3ccccc3)C2)C1 | -21.2% | 
Cc1ccc(-c2nn3c(C)nnc3c3ccccc23)cc1S(=O)(=O)NCc1ccccc1 | -15.1% | 
Cc1cc(C)n(-c2ccc(Cl)c(C(=O)O)n2)n1 | -24.8% | 
Cn1c(-c2ccc3c(c2)OCO3)cnc1NCc1ccccc1 |  | 7.94 µM (active)
CC1CCc2c(C(=O)Nc3nccs3)csc2C1 (configuration not stated) | -19.8% [at 11.4 µM] | 
Cc1cc2nc(C)n(CCCN)c2cc1C | -18.2% | 
Clc1ccccc1-c1nc(NCc2cccs2)c2ccccc2n1 |  | 6.31 µM (active)
Cc1ccc(Oc2ccccc2/C=C2\SC(=O)N(C)C2=O)cc1 |  | 14.1 µM (active)
CCn1c(=O)cc(SCC(=O)N2CCN(C(=O)c3ccco3)CC2)c2ccccc21 |  | 7.08 µM (active)
Cc1ccccc1-n1nc2c(c1NC(=O)c1c(-c3ccccc3Cl)noc1C)CSC2 |  | 1.12 µM (active)
Cc1ccc(C2CC(C(F)(F)F)n3nc(C(=O)NCCN4CCOCC4)cc3N2)cc1 (configuration not stated) |  | 7.94 µM (active)
CC1(C)O[C@H]2[C@@H](c3[nH]nc4c(=O)[nH]c(=O)[nH]c34)OC[C@H]2O1 | -0.0029% [at 11.4 µM] | 
CC(C)=CCC/C(C)=C/CO/N=C1/C[C@@H](O)[C@@H](O)[C@@H]2[C@@H]3C(=O)N(C[C@@H]4CCCO4)C(=O)[C@H]3CC[C@@H]12 | -23% [at 11.4 µM] | 
COc1ccc(N2CCN(S(=O)(=O)c3ccc4c(c3)CCCC4)CC2)c([N+](=O)[O-])c1 |  | 4.47 µM (active)
Cc1cc(C)n(-c2nnc(C)n2/N=C/c2ccccc2OCc2ccccc2Cl)n1 |  | 2.24 µM (active)
COc1cc(N=C(N)N=C(N)N)c2ncccc2c1 | -8.88% [at 11.4 µM] | 
CC1=CC(=O)C=CC1(C)C(Cl)(Cl)Cl (configuration not stated) | 2.38% [at 2.29 µM] | 
COc1ccc(CCN=CC2=C(O)CC(C)(C)CC2=O)cc1 |  | 14.1 µM (active)

SMILES | activity, negative = inhibition | AC50
CC(=C\C(=O)O)/C(=C/c1ccccc1)C(=O)O | -2.43% | 
CC(=O)NC(Cc1ccc(F)cc1)C(=O)O (configuration not stated) | 6.9% | 
CSc1nc(-c2ccccc2)nn1C(=O)c1ccccc1 | -8.43% | 
CCCC/C=C/C(NC(=O)c1ccccc1)c1ccccc1 (configuration not stated) |  | 15.8 µM (active)
CCCC(=O)Nc1ccc2nc(SCC(=O)Nc3ccc(N4CCOCC4)c(Cl)c3)sc2c1 |  | 1.41 µM (active)
COC(=O)[C@@]1(Cc2ccccc2)[C@H]2c3cc(C(=O)N4CCCC4)n(Cc4ccc(C(F)(F)F)nc4)c3C[C@H]2CN1C(=O)c1ccccc1 |  | 3.16 µM (active)
CCCCCCc1nc2ccccc2c(=O)n1NC(=O)c1c(O)c2c(n(CC(C)C)c1=O)CCCC2 | 10% [at 2.29 µM] | 
COc1ccc(CNc2nc(-c3cccc(NS(C)(=O)=O)c3)nc3ccccc23)c(OC)c1 |  | 2.51 µM (active)
CC(=NCCN1CCN(C(=S)Nc2ccccc2)CC1)C1=C(O)CC(C)(C)CC1=O | -20.4% [at 11.4 µM] | 
COc1ccc(N2CC(C(=O)OCC(=O)c3cccc(OC)c3)CC2=O)cc1 (configuration not stated) |  | 14.1 µM (active)
Cc1ccccc1NS(=O)(=O)c1ccc2[nH]cc(C(=O)NCCCN3CCOCC3)c(=O)c2c1 |  | 2 µM (active)
CN(CCCNC(=O)C1CCC(=O)N1Cc1ccccc1Cl)c1ccccc1 (configuration not stated) |  | 7.08 µM (active)
COc1ccc(Nc2ncc(C(=O)N3CCN(c4ccc(F)cc4)CC3)c3ccccc23)cc1 | -5.25% [at 2.29 µM] | 
O=[N+]([O-])c1cc(Cc2cc([N+](=O)[O-])c3cccnc3c2O)c(O)c2ncccc12 | -19.6% [at 11.4 µM] | 
COc1cc2c(cc1OC)C(C(=O)N1CCN(c3ccccn3)CC1)C(c1cccs1)N(C)C2=O (configuration not stated) |  | 4.47 µM (active)
CN1CCC2(CC1)CCN(C(=O)c1ccncc1)CC2 | -7.59% | 
CN(C)c1ncnc2ccc(-c3cccnc3)cc12 |  | 1 µM (active)
CCOC(=O)CC(=O)CSc1nc(-c2ccccc2)cc(-c2ccc(Cl)cc2)c1C#N |  | 17.8 µM (active)
CCN1C(=O)[C@H]2[C@H]3[C@H](O)[C@H](O)C/C(=N/NC(=O)OCc4ccccc4)[C@@H]3CC[C@@H]2C1=O | -8.99% [at 11.4 µM] | 
CCC(=O)c1ccc2c(c1)N(CCCN(C)C)c1ccccc1S2 | -19.6% | 
COc1ccc(CNc2nc(-c3cccc(C#N)c3)nc3ccccc23)c(OC)c1 |  | 2.51 µM (active)
Cc1cc(N)c2cc(NC(=O)Nc3ccc4nc(C)cc(N)c4c3)ccc2n1 | -7.21% [at 11.4 µM] | 
O=C(O)c1nn(-c2ccc(Cl)cc2)c2c1C(=O)c1ccccc1C2=O | -4.55% [at 11.4 µM] | 

SMILES | activity, negative = inhibition | AC50
N#CCCn1c(=O)c(-c2cc(F)cc(F)c2)nc2cnc(Nc3ccccc3)nc21 | -28.1% | 
Cc1cc(C)cc(N(C(=O)c2ccccn2)C(C(=O)NC2CCCCC2)c2cccs2)c1 (configuration not stated) |  | 5.01 µM (active)
O=C(CNC(=O)/C(=C\c1ccccc1)NC(=O)c1ccc(Br)cc1)OCc1ccccc1 |  | 0.2 µM (active)
Cc1ccc(S(=O)(=O)c2cc(N3CCOCC3)nc(-c3ccccc3)n2)cc1 | -13.7% [at 2.29 µM] | 
CS(=O)(=O)N1CCC2(CCN(C(=O)Nc3cccc(C#N)c3)CC2)CC1 | -0.782% | 
Cc1ccc(NC(=O)C2CCN(S(C)(=O)=O)CC2)cc1 | 0.664% [at 2.29 µM] | 
O=C(NCC1CCC(C(=O)O)CC1)OCc1ccccc1 (configuration not stated) | -20.2% | 
CC(C)CO/N=C1/C[C@@H](O)[C@@H](O)[C@@H]2[C@@H]3C(=O)N(Cc4ccc5c(c4)OCO5)C(=O)[C@H]3CC[C@H]12 |  | 1 µM (active)
Cc1ccc(NC(=O)c2cc(NC(=O)CCCC(=O)O)ccc2Cl)cc1Cl | -16.3% | 
Nc1ncnc2c1cnn2-c1ccccc1 | -17.9% | 
Cc1ccc(-c2[nH]n3c(=O)c4c(nc3c2C)CCCC4)cc1 |  | 8.91 µM (active)
CCn1c(SCC(=O)Nc2nc3ccc(C)cc3s2)nc2c(c1=O)SC(C)C2 (configuration not stated) |  | 5.01 µM (active)
CCC/C=C(\CCC)C(NP(=O)(c1ccccc1)c1ccccc1)c1ccc(-c2ccccc2)cc1 (configuration not stated) |  | 3.98 µM (active)
COc1cc2c(C(=O)NCc3ccc(C)o3)cn(CC(C)C)c(=O)c2cc1OC | -15.9% [at 2.29 µM] | 
CC(=O)c1ccc(NC(=O)C2CC(c3ccc(F)cc3)=NO2)cc1 (configuration not stated) | -15.6% | 
Cc1cccc(NC(=O)N(Cc2nc3ccccc3c(=O)[nH]2)C2CCCC2)c1 |  | 15.8 µM (active)
CCCNC(=O)OC[C@@H]1O[C@H](CCO/N=C\[C@@H](C)[C@H](OCc2ccccc2)C(C)C)C=C[C@@H]1Oc1ccc(OC)cc1 |  | 3.98 µM (active)
COc1ccc(-c2csc(NC(=O)CCn3cnc4ccccc4c3=O)n2)cc1OC |  | 11.2 µM (active)
Nc1cc(=O)nc(SCC(=O)Nc2cccc3ccccc23)n1CCc1ccccc1 |  | 0.126 µM (active)
Cc1cnn(CCC(=O)NNC(=S)Nc2cccc(Cl)c2)c1 |  | 12.6 µM (active)
Clc1ccc(N2CCCCCC2)nn1 | -15.4% | 
O=C(Nc1ccc(Cl)cc1)OCc1cc(-c2ccccc2Cl)on1 | 28.2% [at 2.29 µM] | 
CC1(C)O[C@@H]2O[C@H]([C@H](O)CO/N=C3/[C@H]4O[C@@H]4[C@@H](O)[C@H]4[C@H]3CCn3c(=O)n(-c5ccccc5)c(=O)n34)[C@@H](O)[C@@H]2O1 | -8.83% [at 11.4 µM] | 
